# Data taken from the supplement of paper PMC6607015.
# Counter-ions that a name gives are not always drawn.
# Key:
# Conditions in all cases: compound concentration in added solution (µM; 5 µl added to 20 µl cells): 10; 18 h
# A431 [1] = test: LBPA endosome anti-LBPA integrated intensity (sum per cell), Z-score; higher = more LBPA staining
# How it was run: (§1)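 Four 20× images per well were taken of HeLa MZ or A431 cells that had been seeded at 3,500 per well in 20 µl onto 5 µl of 10 µM compound solution in duplicate 384-well imaging plates. Before imaging, cells were incubated 18 h, fixed in 4% PFA and stained with 6C4 anti-LBPA antibody, filipin, propidium iodide and CellTracker green. Values are Z-scores normalised in AcuityXpress from MetaXpress-derived per-cell integrated LBPA or filipin intensity, either whole-cell or within LBPA endosomes.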
# HeLa MZ [2] = test: as above
# How it was run: as §1
# A431 [3] = test: whole-cell filipin (free cholesterol) integrated intensity, Z-score; higher = more cholesterol staining
# How it was run: as §1
# HeLa MZ [4] = test: as above
# How it was run: as §1
# A431 [5] = test: filipin (cholesterol) integrated intensity within LBPA endosomes, Z-score; higher = more cholesterol in LBPA endosomes
# How it was run: as §1
# HeLa MZ [6] = test: as above
# How it was run: as §1
Compound,LBPA endosome anti-LBPA integrated intensity (z-score) (A431 [1]),LBPA endosome anti-LBPA integrated intensity (z-score) (HeLa MZ [2]),whole-cell filipin (z-score) (A431 [3]),whole-cell filipin (z-score) (HeLa MZ [4]),filipin (z-score) (A431 [5]),filipin (z-score) (HeLa MZ [6])
CC[C@H](C)C(=O)O[C@H]1C[C@@H](C)C=C2C=C[C@H](C)[C@H](CC[C@@H]3C[C@@H](O)CC(=O)O3)[C@H]21 [Lovastatin],-0.976,-1.31,-0.714,-0.104,-0.696,0.121
O=C1C(O)=C([C@H]2CC[C@H](c3ccc(Cl)cc3)CC2)C(=O)c2ccccc21 [Atovaquone],-0.63,-0.824,-0.408,-0.361,-0.555,-0.654
CC1=C(C(=O)O)N2C(=O)[C@@H](NC(=O)[C@H](N)c3ccccc3)[C@H]2SC1 [Cephalexin monohydrate],-0.543,-0.797,-0.64,-0.482,-0.499,-0.511
Clc1ccc(C(Cn2ccnc2)OCc2c(Cl)cccc2Cl)c(Cl)c1 (stereo unspecified) [Isoconazole],-0.0559,1.26,-0.00171,-0.264,0.0343,0.0567
CC[N+](C)(CC)CCC[n+]1c(-c2ccccc2)c2cc(N)ccc2c2ccc(N)cc21 [Propidium iodide],-0.615,-1.77,-0.548,-0.836,-0.56,-0.527
CO[C@@H]1[C@@H](OC(N)=O)[C@@H](O)[C@H](Oc2ccc3c(O)c(NC(=O)c4ccc(O)c(CC=C(C)C)c4)c(=O)oc3c2C)OC1(C)C [Novobiocin sodium salt],-0.507,-0.477,-0.352,-0.602,-0.469,-0.462
Cn1c([N+](=O)[O-])cnc1COC(N)=O [Ronidazole],-0.617,-0.899,-0.075,-0.4,-0.579,-0.485
NC(Cc1cc(I)c(Oc2cc(I)c(O)c(I)c2)c(I)c1)C(=O)O (stereo unspecified) [Thyroxine (L)],-0.687,-1.35,-1.1,-0.619,-0.586,-0.6
CCC[C@H](N[C@@H](C)C(=O)N1[C@H](C(=O)O)C[C@@H]2CCCC[C@@H]21)C(=O)OCC [Perindopril],-0.273,-0.885,0.0463,-0.4,-0.305,-0.603
O=c1[nH]cnc2c1ncn2[C@H]1CC[C@@H](CO)O1 [Didanosine],-0.649,-1.14,-1.2,-0.832,-0.585,-0.693
COc1cc(C(=O)NCc2ccc(OCCN(C)C)cc2)cc(OC)c1OC [Trimethobenzamide hydrochloride],-0.218,-0.274,-0.94,-0.877,-0.32,-0.334
O=C(Nc1cccc2c(=O)cc(-c3nnn[nH]3)oc12)c1ccc(OCCCCc2ccccc2)cc1 [Pranlukast],-0.507,-1.1,-0.413,-0.657,-0.501,-0.637
COC(=O)CCc1ccc(OCC(O)CNC(C)C)cc1 (stereo unspecified) [Esmolol hydrochloride],-0.258,-0.524,-0.179,0.319,-0.36,-0.273
O=C(OCC(O)CO)c1ccccc1Nc1ccnc2cc(Cl)ccc12 (stereo unspecified) [Glafenine hydrochloride],0.592,1.9,-1,-1.18,-0.297,0.0497
CN1CCOC(c2ccccc2)c2ccccc2C1 (stereo unspecified) [Nefopam hydrochloride],-0.544,-0.0559,-0.752,-0.617,-0.509,-0.197
CO[C@H]1/C=C/O[C@@]2(C)Oc3c(C)c(O)c4c(O)c(c(/C=N/N5CCN(C)CC5)c(O)c4c3C2=O)NC(=O)/C(C)=C\C=C\[C@H](C)[C@H](O)[C@@H](C)[C@@H](O)[C@@H](C)[C@H](OC(C)=O)[C@@H]1C [Rifampicin],-0.422,-0.231,-0.651,-0.372,-0.402,-0.338
CN1CC2c3ccccc3Oc3ccc(Cl)cc3C2C1 (stereo unspecified) [Asenapine maleate],2.13,2,0.865,-0.413,1.3,0.927
C[C@]1(Cn2ccnn2)[C@H](C(=O)O)N2C(=O)C[C@H]2S1(=O)=O [Tazobactam],-0.572,-0.303,-0.35,0.00122,-0.502,-0.538
N[C@@H](C(=O)N[C@@H]1C(=O)N2C(C(=O)O)=C(Cl)CC[C@H]12)c1ccccc1 [Loracarbef],-0.535,-0.139,-0.847,-0.304,-0.553,-0.73
CCC(C)(CN(C)C)OC(=O)c1ccccc1 (stereo unspecified) [Amyleine hydrochloride],-0.517,0.00392,-0.884,-0.337,-0.528,-0.471
CCOC(=O)[C@H](CCc1ccccc1)N[C@@H](C)C(=O)N1CCC[C@H]1C(=O)O [Enalapril maleate],-0.644,-2,-1.09,-0.795,-0.578,-0.713
C[C@H](CCC(=O)O)[C@H]1CC[C@H]2[C@@H]3[C@@H](O)C[C@@H]4C[C@H](O)CC[C@]4(C)[C@H]3CC[C@]12C [Urosiol],-0.47,-1.19,-0.529,-0.329,-0.433,-0.53
COc1ccccc1O [Guaiacol],-0.278,0.0632,0.299,-0.2,-0.335,-0.255

Compound,LBPA endosome anti-LBPA integrated intensity (z-score) (A431 [1]),LBPA endosome anti-LBPA integrated intensity (z-score) (HeLa MZ [2]),whole-cell filipin (z-score) (A431 [3]),whole-cell filipin (z-score) (HeLa MZ [4]),filipin (z-score) (A431 [5]),filipin (z-score) (HeLa MZ [6])
S=c1[nH]cnc2nc[nH]c12 [Mercaptopurine],-0.731,-1.06,-0.622,-1.37,-0.742,-0.984
CC(=O)N(CC(O)CN(C(C)=O)c1c(I)c(C(=O)NCC(O)CO)c(I)c(C(=O)NCC(O)CO)c1I)c1c(I)c(C(=O)NCC(O)CO)c(I)c(C(=O)NCC(O)CO)c1I (stereo unspecified) [Iodixanol],-0.538,-0.533,-0.268,-0.245,-0.464,-0.482
CC(C)NC(=N)NC(=N)Nc1ccc(Cl)cc1 [Proguanil hydrochloride],-0.302,1.15,-0.0125,0.372,-0.375,-0.0535
CC[N+](C)(C)Cc1ccccc1Br [Bretylium tosylate],-0.568,-0.254,-0.37,-0.522,-0.5,-0.561
CN(C)CC/C=C1/c2ccccc2COc2ccc(CC(=O)O)cc21 [Olopatadine hydrochloride],-0.245,0.672,0.305,0.861,-0.37,-0.275
Nc1ccc(/N=N/c2ccccc2)c(N)n1 [Phenazopyridine hydrochloride],-0.183,0.466,-0.169,-0.724,-0.32,-0.502
CC(=O)N(CC(C)C(=O)O)c1c(I)cc(I)c(N)c1I (stereo unspecified) [Iocetamic acid],-0.0668,-0.0236,-0.0512,0.178,-0.262,-0.476
CC(C)(S)[C@@H](N)C(=O)O [Penicillamine],-0.535,-0.589,-0.551,-0.607,-0.469,-0.553
CCOc1ccc2ccccc2c1C(=O)N[C@@H]1C(=O)N2[C@@H]1SC(C)(C)[C@@H]2C(=O)O [Nafcillin sodium salt monohydrate],-0.558,-0.117,-0.348,-0.195,-0.443,-0.476
CCOc1ccccc1OC(c1ccccc1)C1CNCCO1 (stereo unspecified) [Reboxetine mesylate],-0.315,0.133,-0.477,-0.595,-0.205,-0.384
CNCC[C@@H](Oc1ccccc1C)c1ccccc1 [Tomoxetine hydrochloride],-0.073,-0.709,0.0322,-0.417,-0.072,-0.0592
CCN1CCCC1CNC(=O)c1cc(S(N)(=O)=O)ccc1OC (stereo unspecified) [Sulpiride],-0.472,-0.315,-0.817,-0.434,-0.518,-0.501
OCCN1CCN(CCCN2c3ccccc3Sc3ccc(Cl)cc32)CC1 [Perphenazine],3.24,0.966,-0.472,-0.434,2.14,2.73
CC1CNc2c(cccc2S(=O)(=O)N[C@@H](CCCNC(=N)N)C(=O)N2CC[C@@H](C)C[C@@H]2C(=O)O)C1 (stereo partly specified) [Argatroban],-0.429,-0.462,-0.724,0.346,-0.455,-0.335
CC(=O)CCCCn1c(=O)c2c(ncn2C)n(C)c1=O [Pentoxifylline],-0.527,-0.115,-0.786,-0.278,-0.513,-0.514
Nc1cc(-c2ccncc2)c[nH]c1=O [Amrinone],-0.468,-0.737,-0.578,-0.805,-0.461,-0.541
CNCCCN1c2ccccc2CCc2ccccc21 [Desipramine hydrochloride],2.09,0.947,1.99,0.636,2.34,2.58
CN1C(C(=O)Nc2ccccn2)=C(O)c2ccccc2S1(=O)=O [Piroxicam],-0.541,-0.331,-0.896,-1.08,-0.561,-0.694
Cc1cc2cc3c(C)cc(=O)oc3c(C)c2o1 [Trioxsalen],-0.317,0.147,-0.465,-0.318,-0.425,-0.476
COc1cc(C)c(/C=C/C(C)=C/C=C/C(C)=C/C(=O)O)c(C)c1C [Acitretin],-0.624,-0.537,0.514,0.218,-0.413,-0.258
CC[C@H](C)[C@H](N)C1=N[C@H](C(=O)N[C@@H](CC(C)C)C(=O)N[C@H](CCC(=O)O)C(=O)N[C@H](C(=O)N[C@H]2CCCCNC(=O)[C@H](CC(N)=O)NC(=O)[C@@H](CC(=O)O)NC(=O)[C@H](Cc3cnc[nH]3)NC(=O)[C@@H](Cc3ccccc3)NC(=O)[C@H]([C@@H](C)CC)NC(=O)[C@@H](CCCN)NC2=O)[C@@H](C)CC)CS1 [Bacitracin],-0.168,0.277,-0.0253,0.293,-0.368,-0.388
CCC1(C)CC(=O)NC1=O (stereo unspecified) [Ethosuximide],-0.426,-0.83,-0.448,-0.207,-0.393,-0.464
"OCC(O)CN1CCN(c2ccccc2)CC1 (racemic) [Dropropizine (R,S)]",-0.485,-0.821,-0.651,-0.914,-0.515,-0.59
